The whole screen tested about 330,000 compounds, of which about 1,300 (0.39%) were called active. This is one part of a sample in which actives are shown more often than they occur.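 Rule for the calls: active = percent inhibition above a cutoff equal to the mean of all tested compounds plus 3 SD (cut at about 15% in these data); inactive = the rest.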
Target: Protein-arginine deiminase type-4 (Homo sapiens) (UniProt Q9UM07)
Experiment: protein arginine deiminase 4 enzyme blockade – biochemical, fluorescence polarization, 1536-well format, primary screen (AID 485272);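 note: 0% = PAD4 with RCA probe and DMSO and 100% = probe without PAD4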
Conditions: recombinant PAD4, RCA probe fluorescence polarization; at 6.36 µM; hits give high values

Chain of Protein-arginine deiminase type-4 (Homo sapiens) (Q9UM07 whole entry, looked up): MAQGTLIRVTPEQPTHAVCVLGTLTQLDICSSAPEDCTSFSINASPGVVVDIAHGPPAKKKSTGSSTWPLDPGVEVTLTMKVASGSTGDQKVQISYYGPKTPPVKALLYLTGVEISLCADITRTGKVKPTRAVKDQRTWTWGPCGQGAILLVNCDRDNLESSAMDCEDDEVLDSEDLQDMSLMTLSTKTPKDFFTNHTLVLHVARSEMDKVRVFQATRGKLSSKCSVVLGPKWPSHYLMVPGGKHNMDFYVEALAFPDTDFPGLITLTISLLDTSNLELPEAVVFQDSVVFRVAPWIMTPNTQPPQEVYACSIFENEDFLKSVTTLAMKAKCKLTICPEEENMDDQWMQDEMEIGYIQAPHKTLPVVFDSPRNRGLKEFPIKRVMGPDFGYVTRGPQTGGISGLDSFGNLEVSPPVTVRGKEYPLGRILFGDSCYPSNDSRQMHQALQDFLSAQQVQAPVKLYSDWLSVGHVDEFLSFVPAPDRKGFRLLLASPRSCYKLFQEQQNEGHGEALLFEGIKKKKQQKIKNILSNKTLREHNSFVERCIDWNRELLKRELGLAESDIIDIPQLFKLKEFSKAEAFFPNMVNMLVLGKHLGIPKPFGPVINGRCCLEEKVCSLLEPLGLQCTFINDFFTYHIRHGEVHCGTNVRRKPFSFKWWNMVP

inhibition, active:
COc1ccc(C2NC(=S)NC3=C2CCc2ccccc23)cc1OC (stereo not given) 19.6%, COc1cc(SC#N)ccc1N=Cc1c(C)[nH]n(-c2ccc(C)cc2)c1=O 27.3%, C=CCN(C(=O)Nc1ccc2oc(C)nc2c1)c1ccccc1 39.8%, Oc1ccc(N=Cc2c(O)ccc3ccccc23)cc1 69.9%, CC(C)n1cnc2c(NCc3ccccc3)cc(OCC3CCN(C)CC3)cc21 16.8%, O=S(=O)(Nc1ccc(O)c2ccccc12)c1ccc(OC(F)(F)F)cc1 20.5%, Nc1ccc2nc3c(=O)[nH]c(=S)[nH]c3nc2c1 31.8%, CN(C)c1ccc(N/C=C/C(=O)C(F)(F)F)cc1 38.9%, O=c1[nH]n(-c2ccc([N+](=O)[O-])cc2)c(=O)c2ccccc12 31.3%, COc1ccc(-c2nc(CS(=O)CC(=O)NCc3ccccn3)c(C)o2)cc1 (stereo not given) 30.3%, COc1cccc(NC(=O)C2c3cc(OC)c(OC)cc3C(=O)N(C)C2c2cccnc2)c1 (stereo not given) 69.3%, COC(=O)CCCC1=CC2=CC(=O)C(C)(OC(=O)c3cccs3)C(=O)C2=CN1CC1CC1 (stereo not given) 18.5%, CN1c2ccc(C=O)c3c(C=O)ccc(c23)N(C)C1(C)C 54.5%, Cc1[nH][nH]c(=O)c1C(c1ccc(-c2ccc(Cl)cc2)o1)c1c(C)[nH][nH]c1=O 20.2%, COc1ccc(S(=O)(=O)N2CCOCC2)cc1NC(=O)CSc1ncnc2ccccc12 18.5%, CN(C)S(=O)(=O)c1cccc(-c2nn(-c3ccccc3)cc2/C=C2\SC(=S)N(CC(=O)O)C2=O)c1 29.1%, CC(=O)Oc1cccc(N2C(=O)CC(Nc3ccc(N4CCOCC4)cc3)C2=O)c1 (stereo not given) 37.4%, Cc1nn(C(=O)c2ccoc2C)c(N)c1-c1ccccc1 17.4%

inhibition, inactive:
COc1ccc(CCNS(=O)(=O)c2cc3c(cc2C)NC(=O)CO3)cc1OC -1.01%, NC(N)=N/N=C/c1ccc(OCc2ccc(Cl)cc2Cl)cc1 -4.09%, CCCCCN(C(=O)CCC(=O)OCC(=O)NC1CCC(C)CC1)c1c(N)n(CCCC)c(=O)[nH]c1=O (stereo not given) -1.97%, C[N+](C)(C)CCOP(=O)([O-])OC[C@H](O)CO 0.71%, CCOCC(=O)NCc1ccc2c(c1)cc(C)n2C 6.21%, COc1ccccc1NC(=S)NC(=O)C(C)C -0.01%, CONc1nc2nonc2nc1NOC -1.87%, COC(=O)c1ccc(CN2CCCC(C(=O)Nc3cccc(-n4cnnn4)c3)C2)cc1 (stereo not given) -3.14%, COc1cc(C(=O)NCc2cc3cc(Cl)ccc3n2C)cc(OC)c1OC 0.12%, CCCc1cc(=O)[nH]c(SCC(=O)Nc2ccc(S(=O)(=O)N3CCCC3)cc2)n1 5.78%, O=c1oc2ccc(C#CC3(O)CCCCC3)cc2cc1-n1cc(-c2ccsc2)nn1 2.6%, CO[C@H]1[C@@H]2C=CO[C@@H](O[C@H]3O[C@@H](CO)[C@H](O)[C@@H](O)[C@@H]3O)[C@@H]2[C@@]2(CO)O[C@@H]12 1.64%, Cc1ccc(NC(=O)C(C)c2cccc(C(=O)c3ccccc3)c2)cc1 (stereo not given) 1.32%, O=C1COc2ccc(S(=O)(=O)Nc3ccc(OC(F)(F)F)cc3)cc2N1 -0.73%, Clc1ccc(CSc2nnc3c(n2)[nH]c2ccccc23)cc1 -2.24%, Cc1ccc(C)c(S(=O)(=O)N2CCCOC2CNC(=O)C(=O)NC2CCCCC2)c1 (stereo not given) -5.07%, CCOc1ccc(S(=O)(=O)N2CCN=C2Cc2ccccc2)cc1C 0.37%, Cc1cccc(CN2CCN(Cc3cnn(-c4ccccc4F)c3)CC2CCO)n1 (stereo not given) 8.78%, CC(C)C(NC(=O)OCc1ccccc1)C(=O)OCC(=O)N1C(C)CCCC1C (stereo not given) 2.54%, COc1ccccc1N1CC(C(=O)NCCN2C(=O)S/C(=C\c3cccnc3)C2=O)CC1=O (stereo not given) 1.63%, COCC(C)n1c(C)cc(C(=O)CSc2cc(C)c3ccccc3n2)c1C (stereo not given) -0.49%, CCOc1ccc(N=C2NC(=O)S/C2=C\c2ccc(O)cc2)cc1 -1.95%, CCOc1ccc(N2CC(C(=O)NCCN3C(=O)S/C(=C\c4cccnc4)C3=O)CC2=O)cc1 (stereo not given) -4.16%, CCCCC[C@@H]1C=C(C(=O)O)[C@H](c2ccc(C#N)cc2)N1S(=O)(=O)c1ccc(C)cc1 0.94%, O=C(O)C1=NN(c2c(F)c(F)cc(F)c2F)C(=O)CC1 0.4%, O=C(N1CCOCC1)N(Cc1ccccc1)c1ccccn1 -6.6%, Cc1ccc(C2CC(c3cccc(NS(C)(=O)=O)c3)=NN2S(C)(=O)=O)cc1 (stereo not given) -2.1%, N#C/C(=C(/O)Cc1cccc2ccccc12)c1nc2ccccc2s1 -0.3%, Cc1cc(NS(=O)(=O)c2ccc(NC(=S)NC(=O)c3ccc(F)cc3Cl)cc2)no1 -2.99%, O=C(NC(=S)Nc1ccc(Cl)cc1Cl)C1CC1 1.69%, Cc1nc(C)c(C(=O)Nc2ccc(C)c(F)c2)o1 -0.93%, COCCCNC(NC(=O)c1ccc(C)cc1)C(Cl)(Cl)Cl (stereo not given) -2.56%, C=CCN(C(=O)Nc1ccc2c(c1)nc(C)n2C)c1ccccc1 2.79%, CC(=O)C(C)n1cnc2scc(-c3ccc(C)cc3)c2c1=O (stereo not given) -5.08%, Cc1nn(-c2ccccc2)c(C)c1NC(=O)COC(=O)c1cc(Cl)ccc1O 2.71%, CCOc1ccc(Br)cc1S(=O)(=O)Nc1ccc(C(=O)OC(C)C(=O)N(C)c2ccccc2)cc1 (stereo not given) 2.93%, O=C(Nc1ccc([N+](=O)[O-])cc1)C1(c2ccccc2)CCOCC1 -2.28%, O=C(NNC(=O)c1cccc(S(=O)(=O)Nc2ccc(Cl)cc2)c1)c1ccc(=O)[nH]c1 0.33%, COCCCNC(=S)N1CCCC(c2nc3cc(C)c(C)cc3[nH]2)C1 (stereo not given) -0.08%, COc1ccc(NC(=O)CSc2nc3ccccc3c(=O)n2C)cc1 -0.44%, Clc1ccc(-c2cc(COc3ccccc3)no2)cc1Cl -0.83%, COc1ccc(S(=O)(=O)N(CC(=O)NCc2ccco2)c2ccc(F)cc2)cc1 -1.25%, CCn1c(SCC(=O)Nc2sc(C)c(C)c2C#N)nnc1C1CC1 -2.74%, COc1cc(OC)c(C(=O)Nc2ccc(N(C)C)cc2)cc1OC -1.49%, CC(C)c1nc(CNC(=O)CC2C(=O)NCCN2Cc2ccoc2)cs1 (stereo not given) 5.06%, CCC(CO)Oc1cc(NC(=O)c2ccc(Cl)cc2)c2ncn(C(C)C)c2c1 (stereo not given) -2.59%, COc1ccc(/C=C(\NC(=O)c2ccc(OCC(C)C)cc2)C(=O)OCc2ccco2)cc1 1.51%, Cc1c(C(=O)Nc2cccc(Cl)c2)cn2c(nc3ccccc32)c1C#N -8.49%, Cc1nn(C)c(C)c1NS(=O)(=O)c1ccc(OC(F)(F)F)cc1 -4.79%, CCOc1ccc(S(=O)(=O)N2CCCCC2)cc1NC(=O)CN1CCCC1c1cccs1 (stereo not given) -0.57%, CC(C)CNC(=O)C(=O)Nc1ccc(N(C)C)cc1 -0.08%, COc1cccc(N2CC(NS(=O)(=O)c3cccs3)CC2=O)c1 (stereo not given) -3.8%, CCC(CO)Oc1cc(NC(=O)c2cccc3ccccc23)c2ncn(C(C)C)c2c1 (stereo not given) -7.37%, CSc1ccc(/C=C2\NC(=O)NC2=O)cc1 -0.37%, Cc1ccc(/C=C2\CCn3c2nc2cc(C(=O)O)ccc2c3=O)c(C)c1 -1.1%, Cn1cccc1/C=C1\SC(=S)N(NC(=O)c2ccc(Cl)cc2)C1=O -18.5%, Cc1nn(CC2CC2)c(=O)n1N(C)c1ncc(C(F)(F)F)cc1Cl 0.5%, Cc1nnsc1S(=O)(=O)Cc1ccccc1Cl -3.79%, CC(=O)Oc1ccc(N(C(C)=O)S(=O)(=O)c2ccc3ccccc3c2)cc1Br -0.04%, CCOC(=O)c1ccc(NNC(C)=O)c([N+](=O)[O-])c1 -2.2%, O=C(O)c1ccc(COc2c(F)c(F)cc(F)c2F)o1 -4.92%, Cc1ccc(-c2nn(-c3ccccc3)cc2/C=C/C(=O)Nc2cccc(S(N)(=O)=O)c2)cc1 -9.63%, CC(C)C(=O)N1CC(=O)Nc2ccc(F)cc2C1c1ccc(F)cc1 (stereo not given) 4.93%, Cc1c(C2=CCN(S(=O)(=O)c3ccc(Cl)cc3)CC2)c2ccccc2n1C -48.2%, O=C(Cc1c(F)cccc1Cl)Nc1ncc([N+](=O)[O-])s1 -0.75%, Cc1ccc(F)cc1NC(=O)Cc1nn(C)c(=O)c2ccccc12 -6.33%, COC(=O)c1ccc(NC(=O)CSc2nncn2-c2cccnc2)cc1 6.18%, Cn1c(=O)cc(OCC(=O)N2CCN(c3ccccc3F)CC2)c2ccccc21 -3.43%, CC1(C)N=C(c2ccccn2)C(C)(C)N1O -1.6%, O=C(Nc1ccc(S(=O)(=O)N2CCCCCC2)cc1)c1c(F)cccc1F -3.98%, COc1ccccc1CNC(=O)C1CCN(S(C)(=O)=O)CC1 3.16%, O=S(=O)(Cc1nnnn1-c1ccc(Br)cc1)c1ccc(F)cc1 -0.08%, COc1ccc([C@@H]2[C@@H]3C(=O)N(C(C)(C)C)C(=O)[C@@H]3[C@]3(Cc4ccccc4)C(=O)N(c4cccc(Br)c4)C(=O)N23)cc1 0.18%, O=Cc1c(NCCc2cccc(F)c2)c2ccccc2[nH]c1=O -4.74%, CCOc1ccc(C2NC(=S)NC3=C2CCc2ccccc23)cc1 (stereo not given) -0.5%, O=C(Nc1ccc2oc(-c3ccccc3F)nc2c1)c1ccco1 -5.36%, Oc1ccc(/C=N/N(Cc2ccccc2)c2ccccc2)cc1 2.9%

Source: PubChem BioAssay AID485272 (The Scripps Research Institute Molecular Screening Center, 2010)
